Experimental findings from PubChem BioAssay (NCATS) are described below.

Holding throughout (test): qHTS profiling for inhibitors of Plasmodium falciparum proliferation (AID 504749); further: nearly all actives have a fitted effect of over 60% in size
Holding throughout (details): P. falciparum in erythrocytes, SYBR Green DNA, 72 h; series mostly up to 28.7 µM
In general terms: qHTS replaces the single test concentration by a dilution series.

For one assay, the system named is CP237. An outline of the steps: (§1)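 Parasite proliferation within erythrocytes, 72 h exposure. Endpoint: SYBR Green I fluorescence after overnight lysis at room temperature. Controls: 0.29 uM artemisinin, DMSO.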
The next assay deals with CP238. An outline of the steps:
as §1

The test system of another assay is CP247. An outline of the steps: as §1
A further assay concerns CP250. An outline of the steps: as §1
The test system of a further assay is CP252. An outline of the steps:
as §1

The next assay relates to CP256. An outline of the steps:
as §1

Another assay concerns CP260. An outline of the steps: as §1
Another assay has as its system CP262. An outline of the steps:
as §1

The subject of another assay is CP265. An outline of the steps: as §1
Another assay concerns CP266. An outline of the steps: as §1
A further assay has as its system CP268. An outline of the steps: as §1
For the next assay, the system named is CP269. An outline of the steps:
as §1

A further assay concerns CP286. An outline of the steps: as §1
A further assay has as its system CP291. An outline of the steps: as §1
Another assay concerns CP297. An outline of the steps:
as §1

For another assay, the system named is CP305. An outline of the steps: as §1
In a further assay the test system is CP315. An outline of the steps: as §1
The next assay relates to CP325. An outline of the steps:
as §1

The next assay deals with CP329. An outline of the steps:
as §1

A further assay relates to CP335. An outline of the steps: as §1

Records with an inconclusive call do not appear. Active and inactive are the calls of the source. The call rests on the fitted dose curve; in most records, active means well fitted inhibition curve with a large enough effect; inconclusive means small, poorly fitted or top-dose-only effect; inactive means flat fitted curve, though single readings scatter.
Potency means the concentration at half of the fitted maximal effect.

In the case of `CCCn1c(=O)[nH]c(=O)c2[nH]cnc21`, the Potency result in the assay on CP237, in the assay on CP238, with CP247, with CP250, in the assay on CP252 and in the assay with CP256 was “inactive” each time. The Potency entry in the assay on CP260, with CP262, in the assay on CP265, with CP266, in the assay on CP268 and in the assay on CP269 was “inactive” in each case. Moreover, the Potency entry in the assay with CP286, with CP291, with CP297, with CP305, in the assay on CP315 and in the assay on CP325 was “inactive” each time. In addition, the Potency result with CP329 and in the assay on CP335 was “inactive” in each case.
For `CC(C)COC(=O)OCN1C(=O)CN(CCN2CC(=O)N(COC(=O)OCC(C)C)C(=O)C2)CC1=O`, the Potency entry in the assay with CP237, in the assay with CP238, in the assay with CP247, with CP250, in the assay on CP252 and in the assay on CP256 was “inactive” in each case. For the same molecule, the Potency result in the assay on CP260, with CP262, in the assay on CP265, in the assay with CP266, with CP268 and with CP269 was “inactive” each time. The Potency entry in the assay on CP286, in the assay with CP291, in the assay with CP297, in the assay on CP305, with CP315 and with CP325 was “inactive” in each case. Also, the Potency result with CP329 and in the assay with CP335 was “inactive” throughout.
Consider `COC(=O)[C@@H]1CC2=CC(=O)CC[C@]2(C)[C@@]23O[C@@H]2C[C@@]2(C)[C@@H](CC[C@@]24CCC(=O)O4)[C@H]13`, for which the Potency result in the assay with CP237, in the assay with CP238, with CP247, with CP250, in the assay on CP252 and in the assay on CP256 was “inactive” in each case. Moreover, the Potency result in the assay on CP260, with CP262, in the assay with CP265, with CP266, with CP268 and in the assay on CP269 was “inactive” throughout. The Potency entry in the assay on CP286, in the assay on CP291, in the assay with CP297, in the assay with CP305, in the assay on CP315 and in the assay on CP325 was “inactive” in each case. Besides, the Potency result with CP329 and with CP335 was “inactive” throughout.
Take `C[C@H](O)C(=O)Nc1c(I)c(C(=O)NC(CO)CO)c(I)c(C(=O)NC(CO)CO)c1I`: the Potency entry with CP237, with CP238, in the assay with CP247, in the assay on CP250, with CP252 and with CP256 was “inactive” throughout. In addition, the Potency result with CP260, in the assay on CP262, in the assay on CP265, with CP266, in the assay with CP268 and with CP269 was “inactive” in each case. Further, the Potency result in the assay on CP286, in the assay with CP291, with CP297, in the assay with CP305, with CP325 and in the assay on CP329 was “inactive” in each case. For the same molecule, the Potency result in the assay with CP335 was “inactive”.
For `C1CCc2nnnn2CC1`, the Potency entry in the assay on CP237, in the assay on CP238, in the assay with CP247, in the assay on CP250, in the assay on CP252 and in the assay on CP256 was “inactive” throughout. For the same molecule, the Potency entry in the assay on CP260, in the assay with CP262, in the assay on CP265, with CP266, with CP268 and in the assay with CP269 was “inactive” throughout. In addition, the Potency result with CP286, in the assay with CP291, in the assay on CP297, in the assay on CP305, in the assay with CP315 and in the assay with CP325 was “inactive” each time. Also, the Potency result with CP329 and with CP335 was “inactive” each time.
Consider `CCCCCCCCCCCCCCCC[N+](C)(C)CC`, for which the Potency with CP237 was 4.47 µM (active); in the assay with CP238 it was 5.01 µM (active); in the assay on CP247, 4.47 µM (active); in the assay on CP250, 5.01 µM (active); in the assay with CP252 it was 5.01 µM (active); with CP256, 5.01 µM (active). In addition, the Potency in the assay on CP260 is 2.82 µM (active); in the assay on CP262, 4.78 µM (active); in the assay with CP265, 5.01 µM (active); in the assay on CP266 it was 13.5 µM (active); with CP268, 6.75 µM (active); with CP269 it was 4.26 µM (active). For the same molecule, the Potency in the assay on CP286 was 1.41 µM (active); with CP291 it was 4.78 µM (active); in the assay on CP297, 6.75 µM (active); with CP305, 6.01 µM (active); in the assay on CP315 it was 4.78 µM (active); in the assay with CP325, 6.01 µM (active). Further, the Potency in the assay with CP329 and in the assay on CP335 was 4.78 µM (active) in each case.
On to `CCn1cc(C(=O)O)c(=O)c2cnc(N3CCCC3)nc21`, for which the Potency result in the assay with CP237, in the assay with CP238, in the assay on CP247, in the assay with CP250, with CP252 and with CP256 was “inactive” throughout. In addition, the Potency entry in the assay on CP260, with CP262, in the assay on CP265, with CP266, in the assay on CP268 and with CP269 was “inactive” in each case. In addition, the Potency result in the assay on CP286, in the assay on CP291, in the assay on CP297, with CP305, with CP315 and in the assay with CP325 was “inactive” in each case. In addition, the Potency entry with CP329 and with CP335 was “inactive” in each case.
Take `CCCCOc1ccc(C(=O)CCN2CCCCC2)cc1`: the Potency entry with CP237, with CP238, in the assay with CP247, with CP250, in the assay on CP252 and in the assay with CP256 was “inactive” in each case. Also, the Potency entry with CP260, in the assay with CP262, in the assay with CP265, with CP266, in the assay with CP268 and in the assay with CP269 was “inactive” throughout. The Potency entry with CP286, in the assay with CP291, in the assay with CP297, in the assay on CP305, in the assay on CP315 and with CP325 was “inactive” throughout. The Potency entry with CP329 and in the assay with CP335 was “inactive” in each case.
Take `C[C@]12CC[C@@H]3c4ccc(O)cc4CC[C@H]3[C@@H]1CC[C@@H]2O`: the Potency entry with CP237, in the assay with CP238, with CP247, in the assay on CP250, with CP252 and in the assay on CP256 was “inactive” throughout. The Potency entry with CP260, in the assay with CP262, in the assay with CP265, with CP266, with CP268 and in the assay on CP269 was “inactive” each time. Further, the Potency entry in the assay with CP286, with CP291, in the assay with CP297, with CP305, with CP315 and in the assay with CP325 was “inactive” throughout. Moreover, the Potency result in the assay with CP329 and in the assay with CP335 was “inactive” throughout.
Take `O=c1ccc2ccccc2o1`: the Potency result in the assay with CP237, in the assay on CP238, in the assay on CP247, in the assay with CP250, in the assay on CP252 and with CP256 was “inactive” each time. In addition, the Potency entry in the assay on CP260, with CP262, in the assay with CP265, with CP266, with CP268 and with CP269 was “inactive” in each case. For the same molecule, the Potency result in the assay with CP286, with CP291, in the assay with CP297, in the assay with CP305, with CP315 and in the assay with CP325 was “inactive” throughout. In addition, the Potency entry in the assay on CP329 and with CP335 was “inactive” each time.
For the molecule `C[C@H]1[C@H](NC(=O)/C(=N/OC(C)(C)C(=O)O)c2csc(N)n2)C(=O)N1S(=O)(=O)O` (stereo in doubt), the Potency entry in the assay on CP237, with CP238, in the assay with CP247, with CP250, with CP252 and in the assay with CP256 was “inactive” each time. Further, the Potency result in the assay on CP260, with CP262, in the assay on CP265, in the assay on CP266, in the assay with CP268 and in the assay with CP269 was “inactive” in each case. In addition, the Potency result in the assay with CP286, in the assay with CP291, in the assay on CP297, in the assay with CP305, in the assay on CP315 and with CP325 was “inactive” each time. Also, the Potency result in the assay with CP329 and in the assay with CP335 was “inactive” each time.
For the molecule `N[C@@H](Cc1cnc[nH]1)C(=O)O`, the Potency result with CP237, with CP238, with CP247, in the assay with CP250, with CP252 and in the assay with CP256 was “inactive” each time. Also, the Potency result in the assay on CP260, in the assay with CP262, with CP265, with CP266, in the assay on CP268 and in the assay with CP269 was “inactive” throughout. The Potency result in the assay on CP286, in the assay on CP291, in the assay with CP297, in the assay with CP305, in the assay on CP315 and in the assay on CP325 was “inactive” throughout. The Potency entry in the assay on CP329 and with CP335 was “inactive” in each case.
Take `COc1cc(C(=S)N2CCOCC2)cc(OC)c1OC`: the Potency entry with CP237, with CP238, in the assay with CP247, with CP250, with CP252 and with CP256 was “inactive” each time. Further, the Potency entry in the assay on CP260, in the assay with CP262, with CP265, in the assay with CP266, in the assay with CP268 and in the assay on CP269 was “inactive” throughout. Further, the Potency entry in the assay with CP286, with CP291, in the assay on CP297, in the assay with CP305, in the assay with CP315 and in the assay with CP325 was “inactive” throughout. The Potency result in the assay with CP329 and with CP335 was “inactive” in each case.
